The whole screen tested about 5,600 compounds, of which about 780 (14%) were called active. Inconclusive results (about 3%) are left out.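 The calls were made as follows: active = mean signal decrease across replicates above about 35% based on untreated-well scatter, with enough replicates individually passing (limit read from the data); inconclusive = no rule stated though some were filed; inactive = the rest.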 The list is a sample of the results.
assay: NIH3T3 cell viability loss – cherry-pick, single point, cytotoxicity control for T. cruzi proliferation inhibitor project, confirmation (AID 651742); conditions: NIH/3T3 viability, CellTiter-Glo ATP luminescence, 90 h; at 8.35 µM; hits give high values;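 also: 0% = median of neutral control wells and 100% = median of positive control wells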

| SMILES | cytotoxicity (signal decrease) |
| --- | --- |
| C[C@H](CO)N1C[C@H](C)[C@@H](CN(C)S(=O)(=O)c2ccccc2)Oc2ncc(C#Cc3ccccc3F)cc2C1=O | 37.2% (active) |
| O=C(Nc1ccc(-c2ccccc2)cc1)[C@H]1[C@H](CO)[C@H]2Cn3c(cccc3=O)[C@H]2N1CC1CC1 | 8.32% (inactive) |
| Cc1cccc(-c2ccc([C@H]3[C@@H](CO)N4CCCCN(Cc5cncnc5)C[C@H]34)cc2)c1 | 17.8% (inactive) |
| N#C[C@H]1[C@@H](c2ccc(C3=CCCCC3)cc2)[C@@H](CO)N1C(=O)NC1CCCCC1 | 42.8% (active) |
| C[C@@H]1CN([C@H](C)CO)S(=O)(=O)c2ccc(-c3cccc(C#N)c3)cc2O[C@@H]1CN(C)C(=O)Nc1ccccc1F | 45.7% (active) |
| Cc1cccc(-c2ccc([C@@H]3[C@H](CO)N4CCCCN(C(=O)c5ccc6c(c5)OCO6)C[C@@H]34)cc2)c1 | 69.7% (active) |
| O=S(=O)(Cc1ccccc1)N1CCCCN2[C@@H](CO)[C@@H](c3ccc(-c4ccc(F)cc4)cc3)[C@@H]2C1 | 68.5% (active) |
| C[C@@H]1CN([C@H](C)CO)C(=O)c2cc(NS(=O)(=O)c3cccs3)ccc2O[C@@H](C)CCCCO[C@@H]1CN(C)S(=O)(=O)c1ccc(Cl)cc1 | -7.98% (inactive) |
| C[C@@H]1CCCCO[C@H](CN(C)C(=O)CCC(F)(F)F)[C@H](C)CN([C@H](C)CO)C(=O)c2cc(NS(C)(=O)=O)ccc2O1 | 5.17% (inactive) |
| C[C@H]1CN([C@@H](C)CO)S(=O)(=O)c2ccc(C#CCN(C)C)cc2O[C@@H]1CN(C)Cc1ccc(F)cc1 | 48.1% (active) |
| C[C@H](CO)N1C[C@H](C)[C@H](CN(C)C(=O)Nc2ccc(C(F)(F)F)cc2)OCCCC[C@H](C)Oc2ccc(NC(=O)C3CCCCC3)cc2C1=O | -27% (inactive) |
| C[C@@H]1CCCCO[C@H](CN(C)C(=O)NC2CCCCC2)[C@H](C)CN([C@H](C)CO)C(=O)c2cc(NS(=O)(=O)c3ccc(Cl)cc3)ccc2O1 | -21.2% (inactive) |
| COc1ccccc1C#Cc1ccc([C@@H]2[C@H](CO)N3CCCCN(C(=O)C4CC4)C[C@@H]23)cc1 | 17.7% (inactive) |
| Cc1noc(C)c1S(=O)(=O)Nc1ccc2c(c1)C(=O)N([C@@H](C)CO)C[C@@H](C)[C@H](CN(C)S(=O)(=O)c1ccc(Cl)cc1)OCCCC[C@H](C)O2 | -13.7% (inactive) |
| C[C@@H]1CN([C@@H](C)CO)S(=O)(=O)c2ccc(C#Cc3ccc(F)cc3)cc2O[C@H]1CN(C)C(=O)NC1CCCC1 | 8.27% (inactive) |
| OC[C@@H]1[C@H](c2ccc(C#Cc3ccccc3)cc2)[C@@H]2CN(Cc3cncnc3)CCCCN12 | 41.5% (active) |
| COc1ccc(S(=O)(=O)N2CCCCN3[C@H](CO)[C@@H](c4ccc(C#CC(C)C)cc4)[C@H]3C2)cc1 | 27.6% (inactive) |
| C[C@@H]1CN([C@H](C)CO)S(=O)(=O)c2ccc(C#CCC3CCCC3)cc2O[C@H]1CN(C)C(=O)CC1CC1 | -5.41% (inactive) |
| CCC(=O)N(C)C[C@@H]1Oc2cc(C#CCN(C)C)ccc2S(=O)(=O)N([C@H](C)CO)C[C@H]1C | -1.94% (inactive) |
| Cc1ccc(S(=O)(=O)N(C)C[C@@H]2Oc3ncc(-c4cc5ccccc5o4)cc3C(=O)N([C@H](C)CO)C[C@@H]2C)cc1 | 38.6% (active) |

| SMILES | cytotoxicity (signal decrease) |
| --- | --- |
| C[C@H](CO)N1C[C@H](C)[C@@H](CN(C)C(=O)Nc2ccnc(N3CCOCC3)c2)OCc2ccccc2-c2ccccc2C1=O | 5.45% (inactive) |
| CN1c2ccc(-c3ccccc3)cc2[C@H]2[C@H](CCN2C(=O)Cc2ccccn2)[C@H]1CO | 8.34% (inactive) |
| O=C(c1cccc(F)c1)N1CC[C@@H]2[C@@H](CO)Nc3ccc(C#Cc4cccc(F)c4)cc3[C@@H]21 | 27.7% (inactive) |
| C[C@H]1CN([C@@H](C)CO)C(=O)Cc2cc(NC(=O)Cc3cn(C)c4ccccc34)ccc2O[C@@H]1CN(C)Cc1ccccc1 | -12.8% (inactive) |
| Cc1cccc(-c2ccc([C@@H]3[C@@H](CO)N4CCCCN(S(=O)(=O)c5cccs5)C[C@H]34)cc2)c1 | 42.5% (active) |
| C[C@H](CO)N1C[C@H](C)[C@@H](CN(C)C(=O)C2CCCCC2)Oc2cc(-c3ccccc3)ccc2S1(=O)=O | 26.2% (inactive) |
| Cc1ccc(-c2cnc3c(c2)C(=O)N([C@@H](C)CO)C[C@@H](C)[C@H](CN(C)Cc2ccccc2F)O3)cc1 | 33% (inactive) |
| C[C@H](CO)N1C[C@H](C)[C@@H](CN(C)S(=O)(=O)c2ccccc2F)Oc2ncc(C#Cc3ccccc3F)cc2C1=O | 48% (active) |
| C/C=C/c1ccc([C@H]2[C@H]3CN(S(=O)(=O)c4ccccc4)CCCCN3[C@H]2CO)cc1 | 20.3% (inactive) |
| O=C(C[C@H]1CC[C@@H]2[C@H](COC[C@H](O)CN2Cc2ccc(Oc3ccccc3)cc2)O1)N1CCN(c2ccccc2)CC1 | -0.257% (inactive) |
| C[C@H](CO)N1C[C@H](C)[C@H](CN(C)Cc2cccnc2)Oc2cc(C#CC3CCCC3)ccc2S1(=O)=O | 32% (inactive) |
| COc1ccc(-c2ccc3c(c2)[C@@H]2[C@@H](CCN2C(=O)Cc2ccccn2)[C@H](CO)N3C)cc1 | 3.57% (inactive) |
| C[C@@H]1CN([C@@H](C)CO)C(=O)c2cc(NC(=O)C3CCCCC3)ccc2O[C@@H](C)CCCCO[C@H]1CN(C)Cc1ccncc1 | 2.54% (inactive) |
| C[C@@H]1CN([C@H](C)CO)C(=O)c2cccc(NC(=O)c3ccc(-c4nccs4)cc3)c2O[C@@H]1CN(C)C(=O)Nc1ccc(C(F)(F)F)cc1 | 26% (inactive) |
| O=C(Cc1ccccc1)N1CC[C@H]2[C@H](CO)Nc3ccc(-c4ccccc4F)cc3[C@H]21 | -5.9% (inactive) |
| CC(C)(C)[S@@](=O)N1Cc2cc(C(=O)NCc3ccc4c(c3)OCO4)nc(-c3cccc(-c4ccccc4)c3)c2[C@H]1CCO | 24% (inactive) |
| C[C@@H]1CN([C@@H](C)CO)C(=O)c2cc(NC(=O)Nc3cccc4ccccc34)ccc2O[C@@H](C)CCCCO[C@H]1CN(C)Cc1ccccc1 | 22.3% (inactive) |
| CN(C)C(=O)c1ccc(-c2ccc3c(c2)[C@H]2[C@H](CCN2C(=O)c2ccc4c(c2)OCO4)[C@H](CO)N3)cc1 | -2.98% (inactive) |
| COc1cccc(C#Cc2ccc([C@@H]3[C@H](C#N)N[C@H]3CO)cc2)c1 | -25.2% (inactive) |
| C[C@@H]1CN([C@H](C)CO)C(=O)c2cc(NC(=O)Nc3ccc(F)cc3)ccc2O[C@@H](C)CCCCO[C@@H]1CN(C)CC1CCCCC1 | 24.8% (inactive) |

| SMILES | cytotoxicity (signal decrease) |
| --- | --- |
| CC(=O)N1[C@H](CNC(=O)C2CC2)[C@@H](c2ccc(-c3cccc(F)c3)cc2)[C@@H]1CO | 3.63% (inactive) |
| C[C@@H]1CCCCO[C@H](CN(C)C(=O)Nc2cccc3ccccc23)[C@H](C)CN([C@H](C)CO)C(=O)c2cc(NS(=O)(=O)c3cccs3)ccc2O1 | 2.6% (inactive) |
| COc1cccc(S(=O)(=O)Nc2ccc3c(c2)[C@H]2C[C@H](CC(=O)NCc4ccc(Cl)cc4)O[C@H](CO)[C@H]2O3)c1 | -23.8% (inactive) |
| COc1ccc(CN(C)C[C@H]2Oc3ccc(NS(=O)(=O)c4ccc(Cl)cc4)cc3CC(=O)N([C@@H](C)CO)C[C@H]2C)cc1 | 12.2% (inactive) |
| O=S(=O)(Cc1ccccc1)N1CCCCN2[C@@H](CO)[C@H](c3ccc(-c4ccccc4)cc3)[C@@H]2C1 | 41.5% (active) |
| C[C@H]1CN([C@@H](C)CO)C(=O)CCCn2cc(nn2)CO[C@H]1CN(C)C(=O)c1ccccc1 | 10.9% (inactive) |
| C[C@@H]1CCCCO[C@H](CN(C)S(=O)(=O)c2ccc(F)cc2)[C@H](C)CN([C@@H](C)CO)C(=O)c2cc(NS(=O)(=O)c3ccccc3)ccc2O1 | -7.76% (inactive) |
| C[C@@H]1CN([C@H](C)CO)C(=O)c2cc(NS(=O)(=O)c3ccc(Cl)cc3)ccc2O[C@@H](C)CCCCO[C@H]1CN(C)Cc1ccccc1 | 1.2% (inactive) |
| C[C@@H]1CCCCO[C@@H](CN(C)Cc2ccc3c(c2)OCO3)[C@@H](C)CN([C@@H](C)CO)C(=O)c2cc(NC(=O)Nc3ccccc3)ccc2O1 | 6.98% (inactive) |
| O=C(C1CCC1)N1CCCCN2[C@H](CO)[C@H](c3ccc(-c4ccncc4)cc3)[C@@H]2C1 | -4.89% (inactive) |
| C[C@H]1CN([C@@H](C)CO)S(=O)(=O)c2ccc(C3=CCCCC3)cc2O[C@@H]1CN(C)Cc1ccccc1 | 119% (active) |
| O=C(Nc1cc(Cl)cc(Cl)c1)N[C@H]1CC[C@@H](CCNS(=O)(=O)c2cccc(F)c2)O[C@H]1CO | 2.47% (inactive) |
| C[C@H]1CN([C@@H](C)CO)S(=O)(=O)c2ccc(C#CC3CCCC3)cc2O[C@H]1CN(C)C(=O)Cc1ccncc1 | 6.81% (inactive) |
| N#C[C@@H]1[C@@H](c2ccc(/C=C/c3ccccc3)cc2)[C@@H](CO)N1C(=O)C1CC1 | 23.9% (inactive) |
| C[C@H](CO)N1C[C@H](C)[C@@H](CN(C)S(=O)(=O)c2cccc(F)c2)OCc2ccccc2-c2c(n(C)c3ccccc23)C1=O | -5.9% (inactive) |
| OC[C@@H]1[C@H](c2ccc(C#CC3(O)CCCC3)cc2)[C@H]2CN(Cc3cncnc3)CCCCN12 | 13.7% (inactive) |
| CCC(=O)N1CCCCN2[C@H](C1)[C@@H](c1ccc(-c3ccc(F)cc3)cc1)[C@@H]2CO | 15.5% (inactive) |
| O=C(c1cnccn1)N1CC[C@@H]2[C@H](CO)Nc3ccc(-c4cccc(F)c4)cc3[C@@H]21 | 32.9% (inactive) |
| C[C@@H]1CCCCO[C@H](CN(C)Cc2ccc(C(F)(F)F)cc2)[C@H](C)CN([C@H](C)CO)C(=O)c2cc(NC(=O)Nc3ccc(F)cc3)ccc2O1 | -14.3% (inactive) |
| C[C@@H]1CN([C@H](C)CO)C(=O)c2cc(NS(=O)(=O)c3cccs3)ccc2O[C@@H](C)CCCCO[C@H]1CN(C)Cc1ccc(C(F)(F)F)cc1 | 5.21% (inactive) |

Reference: PubChem BioAssay AID651742 (Broad Institute, 2012)
